Hits are enriched below; roughly 0.9% of the tested compounds scored in any of these assays.
PPARg SRC1 recr – PPARgamma agonists recruiting SRC-1 coactivator, primary screen, biochemical. Peroxisome proliferator-activated receptor gamma (Homo sapiens), P37231. PPARgamma-SRC-1 coactivator recruitment biochemical assay. activation, % at 8 µM. 200,000 tested, 0.41% active. AID 631, 2007; in the data active = activation above about 19%;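 also: 0% = DMSO and 100% = reference agonist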
Target sequence (P37231 whole entry, looked up): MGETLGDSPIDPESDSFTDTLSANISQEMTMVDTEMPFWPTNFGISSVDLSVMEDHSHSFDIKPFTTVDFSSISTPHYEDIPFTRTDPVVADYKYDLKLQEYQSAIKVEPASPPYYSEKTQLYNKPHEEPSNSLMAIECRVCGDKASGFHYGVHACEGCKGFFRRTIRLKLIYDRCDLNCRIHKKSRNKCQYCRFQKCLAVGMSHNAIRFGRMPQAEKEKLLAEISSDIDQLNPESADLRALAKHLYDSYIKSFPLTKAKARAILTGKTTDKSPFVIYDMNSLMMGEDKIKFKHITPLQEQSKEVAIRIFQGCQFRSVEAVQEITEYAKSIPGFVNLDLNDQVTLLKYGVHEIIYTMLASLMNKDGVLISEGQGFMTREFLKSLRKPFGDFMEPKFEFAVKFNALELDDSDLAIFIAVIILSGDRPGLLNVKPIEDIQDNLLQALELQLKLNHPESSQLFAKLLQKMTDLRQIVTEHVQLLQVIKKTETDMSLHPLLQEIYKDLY
PPARg SRC-2 ag – agonists of PPARg-SRC-2 recruitment, primary screen, biochemical, HTS; Peroxisome proliferator-activated receptor gamma (Homo sapiens), P37231; AID 1032, 2008; PPARgamma LBD-SRC-2 recruitment; 200,000 tested, 0.34% active; activation, % at 8 µM; in the data active = activation above about 22%;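 also: 0% = vehicle and 100% = reference agonist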
TR-FRET SRC-2 ct – TR-FRET signal artefacts, primary screen, artefact control for PPARgamma SRC-2 agonist project, biochemical; TR-FRET artefact counter-screen; stronger effect = higher value; TR-FRET ratio at 8 µM; 200,000 tested, 0.4% active
SRC3 TRFRET art – TR-FRET detection interference compounds, artefact control for PPARgamma SRC-3 recruitment agonists, biochemical, TR-FRET ratio; TR-FRET artefact counter-screen, PPARgamma/SRC-3 format; stronger effect = higher value; TR-FRET ratio at 8 µM; 99,000 tested, 0.39% active; AID 1048, 2008
SRC1 TRFRET art – TR-FRET detection interference compounds, primary screen, artefact control for PPARgamma SRC-1 recruitment agonists, biochemical, TR-FRET emission ratio; 99,000 tested, 0.34% active; TR-FRET detection artefact counter-screen; stronger effect = higher value; AID 1051, 2008; TR-FRET ratio at 8 µM; in the data active = TR-FRET ratio above about 2300
PPARg SRC3 recr – PPARgamma agonists recruiting SRC-3 coactivator, primary screen, biochemical. Peroxisome proliferator-activated receptor gamma (Homo sapiens), P37231. biochemical PPARgamma/SRC-3 coactivator recruitment assay. activation, % at 8 µM. 200,000 tested, 0.26% active. AID 731, 2007; in the data active = activation above about 23%;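 also: 0% = DMSO and 100% = reference agonist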
PPARg SRC2 ag – agonists of PPARgamma SRC-2 coactivator recruitment, confirmation, biochemical, HTS. shares compounds with PPARg SRC3 recr. biochemical SRC-2 recruitment by PPARgamma. activation, % at 8 µM. 790 tested, 52% active; in the data active = activation above about 22%;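 also: 0% = vehicle alone and 100% = reference agonist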
PPARg SRC1 conf – PPARgamma agonists recruiting SRC-1 coactivator, confirmation, biochemical; PPARgamma–SRC-1 coactivator recruitment biochemical assay; 790 tested, 43% active; activation, % at 8 µM; shares compounds with PPARg SRC3 recr; in the data active = activation above about 20%;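 also: 0% = vehicle wells and 100% = reference agonist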
PPARg SRC3 conf – PPARgamma-driven SRC-3 coactivator recruitment agonists, confirmation, biochemical; shares compounds with PPARg SRC3 recr; biochemical PPARgamma-SRC-3 coactivator recruitment, agonist mode; activation, % at 8 µM; 790 tested, 29% active; AID 1301, 2008; in the data active = activation above about 24%;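 also: 0% = vehicle wells and 100% = reference agonist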
* marks the source's active call; other numbers are inactive results. Rule as the data show it, unless noted: active = TR-FRET ratio above about 2000; inactive = the rest.

For CN(NC1CC(=O)N(c2ccccc2)C1=O)c1ccccc1 (stereo not drawn) the results were PPARg SRC1 recr 6, PPARg SRC-2 ag 4, TR-FRET SRC-2 ct 1628, SRC3 TRFRET art 1453, SRC1 TRFRET art 1778 and PPARg SRC3 recr -1.
For Cc1cccc(Nc2nn3c(=O)c4ccccc4nc3s2)c1 the results were PPARg SRC1 recr 31*, PPARg SRC-2 ag 2, TR-FRET SRC-2 ct 1736, PPARg SRC3 recr 37*, PPARg SRC2 ag 27*, PPARg SRC1 conf 17 and PPARg SRC3 conf 15.
COc1ccc2[nH]c3ccccc3c2c1 was read as PPARg SRC1 recr -3, PPARg SRC-2 ag 8, TR-FRET SRC-2 ct 1426 and PPARg SRC3 recr -5.
For COc1ccc(NC(=O)c2ccc(NCCN3C(=O)CCC3=O)c([N+](=O)[O-])c2)cc1 the results were PPARg SRC1 recr 1, PPARg SRC-2 ag -1, TR-FRET SRC-2 ct 1622, SRC3 TRFRET art 1711, SRC1 TRFRET art 1777 and PPARg SRC3 recr 2.
`CCS(=O)(=O)c1ccc(-c2csc(-c3ccccc3)n2)c(Cl)c1Cl` gave PPARg SRC1 recr 1, PPARg SRC-2 ag -4, TR-FRET SRC-2 ct 1746 and PPARg SRC3 recr 1.
Cn1c(=O)cc(SCC(=O)N2CCCC2)c2ccc(Cl)cc21 was read as PPARg SRC1 recr 72*, PPARg SRC-2 ag 87*, TR-FRET SRC-2 ct 3299*, PPARg SRC3 recr 87*, PPARg SRC2 ag 42*, PPARg SRC1 conf 29* and PPARg SRC3 conf 30*.
`O=C(Nn1c(-c2ccccc2)nc2ccccc2c1=O)c1ccco1` gave PPARg SRC1 recr 8, PPARg SRC-2 ag 5, TR-FRET SRC-2 ct 1556 and PPARg SRC3 recr 3.
For CC(=O)OCC(=O)Nc1cc(S(=O)(=O)N2CCCCCC2)ccc1Cl the results were PPARg SRC1 recr -3, PPARg SRC-2 ag 3, TR-FRET SRC-2 ct 1518, SRC3 TRFRET art 1482, SRC1 TRFRET art 1694 and PPARg SRC3 recr -2.
Cc1ccnc(NC(=O)CSc2cc(=O)n(C)c3ccccc23)c1 was read as PPARg SRC1 recr 74*, PPARg SRC-2 ag 75*, TR-FRET SRC-2 ct 3578*, PPARg SRC3 recr 96*, PPARg SRC2 ag 42*, PPARg SRC1 conf 23* and PPARg SRC3 conf 28*.
For CNC(=S)N1N=C(c2ccc(Br)cc2)CC1c1ccc(OC)cc1 (stereo not drawn) the results were PPARg SRC1 recr 23*, PPARg SRC-2 ag 18, TR-FRET SRC-2 ct 2412*, SRC3 TRFRET art 2788*, SRC1 TRFRET art 2835*, PPARg SRC3 recr 21, PPARg SRC2 ag 37*, PPARg SRC1 conf 30* and PPARg SRC3 conf 21.
Screening O=C(O)c1cc(-c2ccc3c(c2)OCO3)nc2ccc(Br)cc12 returned PPARg SRC1 recr 33*, PPARg SRC-2 ag 31*, TR-FRET SRC-2 ct 2330*, SRC3 TRFRET art 2538*, SRC1 TRFRET art 2873*, PPARg SRC3 recr 23*, PPARg SRC2 ag 9, PPARg SRC1 conf 1 and PPARg SRC3 conf 8.
`CCOC(=O)c1sc2nc(CC(=O)OC)nc(NCc3ccco3)c2c1C` gave PPARg SRC1 recr 0, PPARg SRC-2 ag 6, TR-FRET SRC-2 ct 1592 and PPARg SRC3 recr -4.
`O=C(Cc1ccccc1)Nc1nnc(-c2ccco2)s1` gave PPARg SRC1 recr 37*, PPARg SRC-2 ag 31*, TR-FRET SRC-2 ct 2292*, PPARg SRC3 recr 37*, PPARg SRC2 ag 31*, PPARg SRC1 conf 24* and PPARg SRC3 conf 18.
Screening NC(=O)c1c(NC(=S)Nc2ccccc2)sc2c1CCCC2 returned PPARg SRC1 recr 5, PPARg SRC-2 ag 14, TR-FRET SRC-2 ct 1869, SRC3 TRFRET art 2002, SRC1 TRFRET art 2381* and PPARg SRC3 recr 7.
Screening O=C(O)c1ccc(S(=O)(=O)c2ccc(Sc3ccc(C(=O)O)c(C(=O)O)c3)cc2)cc1 returned PPARg SRC1 recr 8, PPARg SRC-2 ag 8, TR-FRET SRC-2 ct 1838, SRC3 TRFRET art 1688, SRC1 TRFRET art 1910 and PPARg SRC3 recr -1.
For Cc1cccc(Nc2nc(-c3ccccc3)c(C(=O)Nc3cccnc3)s2)c1 the results were PPARg SRC1 recr 29*, PPARg SRC-2 ag 38*, TR-FRET SRC-2 ct 2484*, SRC3 TRFRET art 3117*, SRC1 TRFRET art 3448*, PPARg SRC3 recr 27*, PPARg SRC2 ag 57*, PPARg SRC1 conf 44* and PPARg SRC3 conf 38*.
For COC(=O)c1sccc1NC(=O)Nc1ccc(Cl)c(Cl)c1 the results were PPARg SRC1 recr 19*, PPARg SRC-2 ag 23*, TR-FRET SRC-2 ct 1921, PPARg SRC3 recr 14, PPARg SRC2 ag 8, PPARg SRC1 conf 2 and PPARg SRC3 conf 4.
For Nc1ccc2c(c1)OC1(CCCCC1)O2 the results were PPARg SRC1 recr -11, PPARg SRC-2 ag -2, TR-FRET SRC-2 ct 1487, SRC3 TRFRET art 1442, SRC1 TRFRET art 1548 and PPARg SRC3 recr -2.
Cc1cc(CNC(=O)Cn2nc(C)c([N+](=O)[O-])c2C)c2ccccc2n1 was read as PPARg SRC1 recr 6, PPARg SRC-2 ag 5, TR-FRET SRC-2 ct 1467, SRC3 TRFRET art 1614, SRC1 TRFRET art 1751 and PPARg SRC3 recr 2.
CCn1c(=O)cc(SCC(=O)Nc2ccc(Cl)cc2)c2ccccc21 was read as PPARg SRC1 recr 39*, PPARg SRC-2 ag 2, TR-FRET SRC-2 ct 1617, PPARg SRC3 recr 20, PPARg SRC2 ag 34*, PPARg SRC1 conf 23* and PPARg SRC3 conf 24.
Screening CCOC(=O)C1(Cc2cccc(OC)c2)CCN(Cc2cccc3c2OCO3)CC1 returned PPARg SRC1 recr -2, PPARg SRC-2 ag 0, TR-FRET SRC-2 ct 1611, SRC3 TRFRET art 1518, SRC1 TRFRET art 1809 and PPARg SRC3 recr 6.
`COc1ccc(CN(C)C(=O)COC(=O)c2c(-c3ccccc3Cl)noc2C)cc1` gave PPARg SRC1 recr 1, PPARg SRC-2 ag 0, TR-FRET SRC-2 ct 1438, SRC3 TRFRET art 1555, SRC1 TRFRET art 1858 and PPARg SRC3 recr 4.
